NCF1 inh: p47phox/p22phox peptide binding inhibitors, primary screen, biochemical, uHTS, NADPH oxidase regulatory subunit; inhibition, % at 24.7 µM; Neutrophil cytosol factor 1 (Homo sapiens), P14598; 220,000 compounds, 0.53% hits; fluorescence polarization, 2 h; AID 1274, 2008;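 active means inhibition above about 30%, limit read from the data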;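 further: 0% = p47phox with labelled peptide and 100% = labelled peptide alone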
Target sequence (P14598 whole entry, looked up): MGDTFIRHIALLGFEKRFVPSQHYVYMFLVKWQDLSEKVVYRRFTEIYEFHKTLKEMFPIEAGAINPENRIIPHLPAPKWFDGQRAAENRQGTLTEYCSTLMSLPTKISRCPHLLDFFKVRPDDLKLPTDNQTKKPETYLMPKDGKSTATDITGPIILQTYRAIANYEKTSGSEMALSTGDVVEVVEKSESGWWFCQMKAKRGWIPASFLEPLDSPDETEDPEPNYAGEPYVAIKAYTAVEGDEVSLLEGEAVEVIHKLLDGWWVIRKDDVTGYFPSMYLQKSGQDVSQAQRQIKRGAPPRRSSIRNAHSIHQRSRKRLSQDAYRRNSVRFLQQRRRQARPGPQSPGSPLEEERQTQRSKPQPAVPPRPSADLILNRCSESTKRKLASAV
HMGR II inh: inhibitors of E. faecalis class II HMGR, primary screen, biochemical, Enterococcus faecalis; HMG-CoA reductase (Enterococcus faecalis, mvaE); purified E. faecalis HMGR, NADPH absorbance 340 nm kinetic; inhibition, % at 10 µM; 190,000 compounds, 0.41% hits;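 active means inhibition above a set limit, the median over all tested compounds plus 3 SD, cut at about 9.5% in these data; inconclusive means no clear call, values can overlap the other calls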;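 further: enzyme runs in reverse so mevalonate oxidation gives rising NADPH absorbance; 0% = complete reaction with DMSO and 100% = background rate lacking mevalonate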
dFosB act-1: activators of delta FosB homodimer, primary screen, biochemical, fluorescence polarization, TAMRA-CDK5 oligo, single point. Protein FosB (Mus musculus), P13346. purified delta FosB; percent of positive-control signal above neutral wells. activation, % at 25 µM. 340,000 compounds, 0.99% hits. AID 493131, 2011;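 active means mean activation above about 17%, with every replicate also reaching it, limit read from the data, passing the limit was not always enough; inconclusive means only one of the two conditions met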
14-3-3 Bad PPI: inhibitors of 14-3-3 zeta/Bad binding, primary screen, biochemical, TR-FRET, bovine 14-3-3 zeta. AID 781, 2007. 220,000 compounds, 0.71% hits. TR-FRET 14-3-3zeta/Dy647-pBad peptide displacement, 1 h. inhibition, % at 21.7 µM. 14-3-3 protein zeta/delta (Bos taurus), P63103;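 active means inhibition above about 70%, limit read from the data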;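 further: 0% = full 14-3-3 plus peptide FRET controls and 100% = background without 14-3-3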
Target sequence (P63103 whole entry, looked up): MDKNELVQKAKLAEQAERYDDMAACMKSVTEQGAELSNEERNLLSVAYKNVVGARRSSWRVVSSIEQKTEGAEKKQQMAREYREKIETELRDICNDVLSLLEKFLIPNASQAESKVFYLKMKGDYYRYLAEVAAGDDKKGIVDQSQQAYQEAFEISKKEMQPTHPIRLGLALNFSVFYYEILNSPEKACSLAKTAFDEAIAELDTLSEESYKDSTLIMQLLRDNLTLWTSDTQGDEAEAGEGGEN
dFosB act-2: activators of mouse delta FosB DNA binding, confirmation, biochemical, fluorescence polarization, TAMRA-CDK5 oligo, cherry-picked samples | activation, % at 24.9 µM | purified delta FosB; normalised: neutral wells 0, positive control 100 | 2,400 tested, under 10 active | shares compounds with dFosB act-1 | AID 588690, 2011;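 active means highest replicate activation at or above 34% and every replicate reaching that threshold; inconclusive means meets only one of the two criteria; inactive means meets neither criterion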;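 further: higher polarization means more probe DNA bound by delta FosB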
Active calls of the source: *; ? = inconclusive; / = no result given. An excerpt weighted towards active compounds, which were near 1.9% of everything screened.

SMILES | NCF1 inh | HMGR II inh | dFosB act-1 | 14-3-3 Bad PPI | dFosB act-2
CCS(=O)(=O)Nc1ccc(-c2nnc(SCC(=O)c3cccc(OC)c3)o2)cc1 | -11.7 | -2.4 | -3.2 | 1.7 | /
O=S(=O)(c1ccc(Br)cc1)N1CCN(c2ccc3nnc(-c4ccccc4)n3n2)CC1 | -5.2 | 4.0 | 38.4* | 0.9 | 0.3
Cc1c(Cc2ccccc2)sc(NC(=O)c2ccco2)c1C(N)=O | 6.8 | -3.2 | 21.2* | 24.6 | 2.7
O=C(CSc1nnc(-c2ccc(F)cc2)o1)c1ccc2c(c1)OCCO2 | -1.0 | 0.6 | 4.0 | 0.0 | /
Cc1cc(N/N=C/c2cccc(Cl)c2)nc(NCc2ccccc2)n1 | -18.1 | 1.4 | 41.0* | -1.9 | 2.5
CCOc1ccc(S(=O)(=O)NCCC(=O)N2CCCN(C)CC2)cc1 | / | / | -1.5 | / | /
Cc1ccccc1NC(=O)CSc1nc(N)c(C#N)c(-c2cccs2)c1C#N | -10.3 | 1.8 | 60.6* | 7.6 | 3.4
COc1ccc(Br)cc1CNC(=O)C1CCN(S(=O)(=O)N2CCC(C)CC2)CC1 | -6.3 | -1.2 | -3.6 | 7.3 | /
Cc1ccc(CSc2nnc(SCC(=O)N/N=C/c3c[nH]c4ccccc34)s2)cc1 | 39.4* | -3.4 | 81.1* | 95.3* | 8.5
Cc1cc(C)c2nc(N(CCN(C)C)C(=O)c3ccc4ccccc4c3)sc2c1 | / | / | 21.0* | / | 5.7
Cc1ccc(Cn2ncc3c(N4CCN(c5ccccc5C)CC4)ncnc32)cc1 | 0.2 | -4.3 | -7.0 | -10.2 | /
Cc1cc(C)c2oc(C(=O)NCCc3ccc(S(N)(=O)=O)cc3)cc(=O)c2c1 | -6.0 | / | 41.0* | 7.3 | -2.4
CCOP(=O)(C1=C(O)C(=O)C(C(C)(C)C)=CC1=O)c1ccccc1 (stereo not drawn) | -4.9 | 2.1 | -0.1 | -4.0 | /
COc1ccc(/C=C/C(=O)OCC(=O)Nc2cc(C(F)(F)F)ccc2Cl)cc1 | 0.9 | -9.0 | 30.8* | 0.7 | 0.9
O=C(COC(=O)/C=C/c1cccc(C(F)(F)F)c1)NC(=O)NCc1ccccc1 | / | / | 24.5* | / | 1.6
Nc1nccc(-c2cc(-c3ccc(Cl)cc3Cl)no2)n1 | 13.5 | / | 93.1* | 13.4 | -15.4
Cc1ccccc1C(=O)Nc1cccc(C(=O)N/N=C/c2ccc3c(c2)OCO3)c1 | / | / | 11.2 | / | /
O=C(COC(=O)c1ccccc1NC(=O)c1ccco1)NCc1ccc2c(c1)OCO2 | 7.9 | -12.9 | 30.4* | 6.5 | 2.3
Clc1cc2nc(-c3cccnc3Cl)[nH]c2cc1Cl | / | / | 35.5* | / | 6.3
COc1cccc(NC(=O)Cn2nnc(C(=O)Nc3cc(Cl)ccc3OC)c2N)c1 | / | / | 37.8* | / | 4.4
Cc1ccc(Cn2ncn(-c3ccccc3)c2=O)cc1 | -1.5 | 2.2 | -4.3 | -6.9 | /
NC(N)=NS(=O)(=O)c1ccc(NC(=S)NC(=O)/C=C/c2ccccc2)cc1 | / | / | 22.2* | / | 2.7
COc1cc2c(cc1OC)-c1cc(Nc3ccccc3C)nc(=O)n1CC2 | / | / | -2.5 | / | /
Cn1c(=O)cc(OCCCC(=O)Nc2ccc3c(c2)OCCO3)c2ccccc21 | 0.8 | -2.4 | 43.8* | 6.9 | 2.1
COc1ccccc1/C=C1\SC(=O)N(CCC(=O)NNC(=O)c2ccccc2Cl)C1=O | -6.9 | -3.8 | 20.8* | 9.3 | 2.3
SMILES | NCF1 inh | HMGR II inh | dFosB act-1 | 14-3-3 Bad PPI | dFosB act-2
COc1ccc(/C=C/C(=O)Nc2ccc(-n3nncc3-c3ccc(OC)c(OC)c3)cc2)cc1OC | -40.0 | -0.4 | 45.8* | -14.0 | -1.6
CCN(CC(=O)NC1CCS(=O)(=O)C1)S(=O)(=O)c1ccccc1Cl (stereo not drawn) | / | / | -2.3 | / | /
CC(O)CCC(=O)NNC1=CC(=O)CC(C)(C)C1 (stereo not drawn) | -4.8 | -0.4 | / | -3.8 | /
COC(=O)CSc1[nH]c2ccc(Br)cc2c1[N+](=O)[O-] | 0.4 | 0.6 | 5.5 | 0.1 | /
COc1ccc(NC(=O)CN(C)C(=O)CNC(=O)c2sc3ccccc3c2Cl)cc1 | / | / | -9.7 | / | /
CCOC(=O)C1CCN(C(=O)c2ccccc2NS(=O)(=O)c2ccc(F)c(F)c2)CC1 | -1.6 | -3.8 | 3.3 | 1.2 | /
CN(C)S(=O)(=O)c1ccc(Cl)c(NC(=O)CSc2nc3c(cc2C#N)C(=O)CC(C)(C)C3)c1 | -7.4 | 1.5 | -4.7 | -27.7 | /
COc1cc2c(=O)n(Cc3ccccc3)c(=O)n(CC(=O)NCc3ccco3)c2cc1OC | 18.7 | -1.9 | 31.2* | 36.2 | 5.0
COc1ccc(Nc2nc(NCCCN3CCOCC3)nc(N)c2[N+](=O)[O-])cc1 | -9.9 | / | 9.1 | -0.6 | /
O=C(Nc1ccc(Cl)cc1)NN1CC(=O)N(c2cccc(C(F)(F)F)c2)CC1=O | -13.1 | / | 31.1* | -1.9 | -1.0
OCCNc1nc(Nc2ccc(O)cc2)nc2ccccc12 | -8.4 | / | 19.4* | 2.4 | 3.5
Cc1ccc(NC(=O)Cn2cnc3c(nnn3Cc3ccc(F)cc3)c2=O)cc1 | 7.4 | -2.5 | 22.8* | 10.9 | 0.5
COc1ccc(C)cc1NC(=O)C1CCN(S(=O)(=O)c2ccccc2)CC1 | / | / | 3.8 | / | /
CC(C)Oc1ccc(S(=O)(=O)N2CCCCC2)cc1NC(=O)CN1C(=O)NC2(CCCC2)C1=O | / | / | -7.7 | / | /
O=S(=O)(c1ccccc1)N1CCN(c2cccc(Cl)c2)CC1 | / | / | -5.1 | / | /
O=C(CCc1ccccc1)NNC(=O)Nc1cccc(Cl)c1 | / | / | -0.4 | / | /
COc1ccc(-n2c(SCC(=O)Nc3ccccc3)nnc2-c2ccoc2C)cc1 | -2.1 | -1.1 | -9.5 | 13.7 | /
Cc1cc(C)c2c(n1)sc1c(-c3ccccc3)c(C#N)c(N)nc12 | -2.3 | 1.5 | 29.3* | 13.6 | -1.5
CNC(=S)N1CCn2cccc2C1c1cc(OC)c(OC)c(OC)c1 (stereo not drawn) | 8.3 | -4.4 | -5.7 | -4.5 | /
COc1c(Cl)cc(Cl)cc1/C=N/NC(=O)c1nnn(-c2nonc2N)c1CN1CCC(C)CC1 | / | / | -1.5 | / | /
Cc1ccc(-n2c(C)c(C)c3c(NCCO)ncnc32)cc1 | / | / | -7.9 | / | /
CC(=O)Nc1ccc(NC(=O)CSc2nnc(NC(=O)Cc3ccc(F)cc3)s2)cc1 | / | / | 24.2* | / | 0.0
CC(=O)Nc1ccc(NC(=O)CSc2nnc(NC(=O)C3CC3)s2)cc1 | / | / | 27.9* | / | -0.5
CCOc1cc(CNc2ccccc2SC)ccc1O | -5.8 | -1.9 | / | 18.2 | /
CC(/C=N/n1c(-c2ccco2)n[nH]c1=S)=C\c1ccco1 | 8.7 | 0.5 | -10.9 | -5.2 | /
COc1cccc2sc(Nc3nc(-c4ccncc4)cs3)nc12 | / | -7.5 | -9.4 | 54.0 | /
CC(=O)c1ccc(NC(=O)C(C)N2CCN(C/C=C/c3ccccc3)CC2)cc1 (stereo not drawn) | -13.9 | -6.1 | -4.6 | -15.3 | /
O=C1COc2ccc(C(=O)COC(=O)c3cc(S(=O)(=O)NCc4ccccc4)ccc3O)cc2N1 | -22.2 | / | 65.9* | -1.9 | -0.8
O=C(Nc1nnc(-c2ccccc2SCc2ccccc2)s1)Nc1ccccc1F | -11.8 | -2.7 | 91.3* | -6.0 | -7.6
O=C(CSc1nc2[nH]ncc2c(=O)[nH]1)Nc1ccc(OC(F)(F)F)cc1 | / | / | 19.1* | / | -2.0
